From the supplement of paper PMC6555819

Each sequence was assayed on PPARg DBDmut:RXRa IVT, anti-PPARg (DBD mutation: PPARg1 K132A/R137A, NR concentration 270 nM, RXRa partner concentration 90 nM) (assay: PBM binding z-score (relative to random genomic background probes); higher = stronger binding; sequences stand for … in GC…GCGATTGACAGCGTAGAATGAAGG).
Outline: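 Ligand-free nuclear receptor dimers were applied to custom Agilent 4×180K protein-binding microarrays whose double-stranded probes carried direct-repeat seeds, single-nucleotide variants, half-site ablations and random human genomic background sequences in 34-nt variable regions. Incubation lasted 1 h. Binding z-scores were computed against the random background probes from regression-normalized fluorescence.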
CCTAGTTGGTCAAGGTCACGCACGCTATAGGTAC was tested, and the PBM binding z-score was 0.403.
In the case of GATACAGGGTCATCTAGAGGCCAGAGTATGGAAA, the PBM binding z-score is reported as 0.707.
Sequence AGTCAAAGTTCACTAGGTTACGTAAGATTCAGCT has a PBM binding z-score of 1.8.
CCAGACAGGTGAAAGGTAACTCACTCTGGTACGC was tested, and the PBM binding z-score was -0.16.
For ATCTCTAGGTGAAAGTTCAGTGAATCCCGAGGAT, the PBM binding z-score was 1.5.
Sequence CAAACTAGGTCAAGGTCAAATTCGGTTTGTGCCA has a PBM binding z-score of 2.45.
Work on CAAACTAGGTCACGAAAGGTCAAAATCGAATGAC yielded a PBM binding z-score of 2.54.
CCTACTGGGCCAAGGTCATTGACCAGTCAAAGCA showed a PBM binding z-score of -0.707.
In the case of TTAACAAGGTGAAAGGTCGTTGATGCACGCCTTG, the PBM binding z-score is reported as 0.666.
CCTGCTCGGTCAATGGTCAGCTAAAGCAGCTCGC gave a PBM binding z-score of -1.19.
With CGTCAAAGTTCAAGGTAATGTAACAGAAAGCAGC the PBM binding z-score was 0.311.
Work on CAAACTAGGTCAAAGGTCAAAGACGAGCCAACCA yielded a PBM binding z-score of 6.19.
CCTACTGGGCCATTGAGAGGTCATTGATCATATG gave a PBM binding z-score of -0.492.
CCTGCTAGTTCATGGTCAGCTAATCTACAGTATG was tested, and the PBM binding z-score was -0.434.
With TCTAGTTCGTCACGGAGGTCACACACGACGGGTA the PBM binding z-score was 0.73.
For AGAATGAGGTTAGCAAAGATCAGGGAAACGCTTG, the PBM binding z-score was 0.688.
In the case of TAGCCTAGGTCATTCAGGGGCTAGTATAGAAAGC, the PBM binding z-score is reported as -0.0413.
For ACTCGGAGGACAAAGGTAAGAGCTACGCCAGTGA, the PBM binding z-score was -0.619.
For TCATATAGGTAATCAGGTGAAAGTCCGTAAGTTA, the PBM binding z-score was 1.73.
CCTACTGGGCCAAAGGTCATTGACTCCAATGCTC was tested, and the PBM binding z-score was 0.277.
AAATGTAGGTTAAGGGTCATTCAGGTTGGTTCGC gave a PBM binding z-score of 2.18.
GGAACTAGGGCAAAGTTGATAGCATCTGTCGACG showed a PBM binding z-score of 3.88.
Work on CAAACTAGGTCAAGGGGTCAAAGTCCGCTTCCCG yielded a PBM binding z-score of 0.711.
ATCGAAAGGTCGTGAGGTGAGTACACAGAAAGGC gave a PBM binding z-score of 1.04.
CGAACTAGTTCAAGGACAGTGAATCTCCGCACGC was tested, and the PBM binding z-score was -0.635.
Work on CCTGCTAGTTCAATGGTCAGCTAAAGCAGCTCGC yielded a PBM binding z-score of -0.548.
For ATATGTAGGTTAGCGGGGGTCATTCAGACTAGGC, the PBM binding z-score was 5.31.
With CGTCCAAGGTCAGCAGGTGAGTGAAAGCGACGTG the PBM binding z-score was -0.33.
In the case of TAGCCTCGGTCATTGGGCCAGTATAGTACGCATC, the PBM binding z-score is reported as -0.424.
GCTAGTTGGTCAGTAAATGGTCACACACCGGTCG showed a PBM binding z-score of 0.157.
For AGACAAAGTTCAGGACGAGGTAACGTAAAGCACG, the PBM binding z-score was 0.472.
Sequence CGCACTAGGTCATTGACAGGACAGTGAATAGTAA has a PBM binding z-score of 3.67.
Work on ATGGAAAGGTCGTGAGGTGAGTATACAGAAAGGC yielded a PBM binding z-score of 0.977.
ATATCTAGGTAAAAGTTCAGTGAATCCCGAGGAT was tested, and the PBM binding z-score was 1.91.
CCTACTGGGCCGAGGTCATTGATCAGTCAAAGCA showed a PBM binding z-score of -0.758.
TTACCAAAGTGAAAGGTCGTTGATGCACGCCTTG gave a PBM binding z-score of 0.177.
Work on CCTAGTAGGTTATGGGGCATTCAGGCAACGGTGA yielded a PBM binding z-score of 0.403.
AGTCAAAGTTCATCTGGGTAACGTAAGATATGCT was tested, and the PBM binding z-score was 0.881.
For TCTTGTAGATCAAAGGTCAAGAAAGCCGAAGCCT, the PBM binding z-score was -0.0392.
